Experimental data taken from PubChem BioAssay (Tox21).
Inconclusive results are not listed. The source made the active and inactive calls. Unless noted, calls come from the whole dose curve.

What was measured:
[1] = qHTS assay to identify small molecule antagonists of the estrogen related receptor signaling pathway with the pleiotropic PPARgamma coactivator (PGC) from Tox21 10K library - cell viability counter screen (AID 1224840; active = well fitted cell-killing curve with a large enough effect in the repeat runs, not every such curve was filed as active; note: nearly all actives have a fitted effect of over 40% in size)
Outline: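 Cell viability is measured by CellTiter-Fluor fluorescence in PGC/ERR cells that receive compounds after a 6-hour attachment period and are then incubated 17.5 hours at 37 C.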

[2] = qHTS assay to identify small molecule antagonists of the estrogen related receptor signaling pathway with the pleiotropic PPARgamma coactivator (PGC) from Tox21 10K library (AID 1224841; call rule not given here; note: series mostly up to about 92 µM; actives are mostly falling curves and most rising ones were filed inactive; nearly all actives have a fitted effect of over 50% in size)
Outline: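 Cells stably carrying the PGC/ERR reporter, seeded at 2,000 per well, received pin-transferred compounds 6 h post-plating. Exposure lasted 18 h at 37 C. Signal: One-Glo luminescence.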

[3] = qHTS assay to identify small molecule agonists of the estrogen related receptor signaling pathway with the pleiotropic PPARgamma coactivator (PGC) from Tox21 10K library (AID 1224842; active = well fitted curve in the direction sought with a large enough effect in the repeat runs; an effect the other way counts as inactive or inconclusive; note: nearly all actives have a fitted effect of over 15% in size)
Outline: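 PGC/ERR reporter cells (NTP line) were seeded 2,000 per well, rested 6 h at 37 C/5% CO2, then pin-dosed with compounds in DMSO for 18 h at 37 C; luciferase read by One-Glo luminescence after 30 min at room temperature.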

[4] = qHTS assay to identify small molecule agonists of the hypoxia (HIF-1) signaling pathway - cell viability counter screen (AID 1224844); note: nearly all actives have a fitted effect of over 50% in size
Outline: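 Viability counter screen: HRE-bla ME-180 cells plated 5 hrs before compound addition, treated 17 hrs at 37C and 5% CO2, then CellTiter-Glo added after the FRET reporter read; luminescence after 30 min.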

[5] = qHTS assay to identify small molecule agonists of H2AX (AID 1224845; active = well fitted activation curve with a large enough effect in the signal ratio in the repeat runs, not every such curve was filed as active; the % refers to the signal ratio)
Outline: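 Wild-type CHO-K1 cells plated overnight, then exposed 3 hr at 37C to compounds at 15 concentrations (0.76% DMSO). Lysed, then HTRF anti-pH2AX(S139)-cryptate/anti-H2AX-d2 detection after 24 hr at room temperature; emissions 665 and 620 nm.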

[6] = qHTS assay to identify small molecule agonists of the hypoxia (HIF-1) signaling pathway (AID 1224846; active = well fitted activation curve with a large enough effect in the signal ratio in the repeat runs, not every such curve was filed as active; the % refers to the signal ratio)
Outline: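 Agonist mode reporter screen. ME-180 cells stably expressing bla under HRE control received test compounds in DMSO for 17 hrs (37C, 5% CO2), and beta-lactamase activity was then detected with the CCF4-AM FRET substrate.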

[7] = qHTS assay to identify small molecule agonists of H2AX - cell viability counter screen (AID 1224847); note: top concentration of the series differs between compounds; nearly all actives have a fitted effect of over 30% in size
Outline: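 Quantitative HTS viability measurement: CHO-K1 wild-type cells in serum (10% FBS) medium, short 3 hr drug exposure at 37C with 0.76% DMSO, CellTiter-Glo luminescent detection.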

[8] = qHTS assay to identify small molecule antagonists of the estrogen related receptor (ERR) signaling pathway from Tox21 library (AID 1224848; active = well fitted curve in the direction sought with a large enough effect in the repeat runs; an effect the other way counts as inactive or inconclusive; note: nearly all actives have a fitted effect of over 50% in size; note: potency is the fitted concentration of half-maximal effect)
Outline: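 First, 2,000 ERR cells per well were plated and held 6 h at 37 C/5% CO2. Next, compounds in DMSO were pinned in and left 18 h at 37 C. Finally, ONE-Glo was added and luminescence read after 30 min at room temperature.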

[9] = qHTS assay to identify small molecule agonists of the estrogen related receptor (ERR) signaling pathway from Tox21 library (AID 1224849); note: nearly all actives have a fitted effect of over 15% in size
Outline: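 Quantitative HTS in agonist format: NTP ERR cell line, compounds transferred in DMSO after 6 h plating, 18 h incubation at 37 C, ONE-Glo luminescence endpoint.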

[10] = target: Thyrotropin receptor (Homo sapiens) (UniProt P16473); assay: qHTS assay to identify small molecule agonists of the thyroid stimulating hormone receptor (TSHR) signaling pathway (AID 1224843); note: nearly all actives have a fitted effect of over 45% in size
Outline: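 Compounds are titrated over 15 concentrations, in triplicate, onto TSHR-HEK293 cells seeded at 800/well. Plates sit 30 min at room temperature before cAMP-d2 and anti-cAMP cryptate are added; signal is read after a further hour.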

Measured: Potency

Chain of Thyrotropin receptor (Homo sapiens) (P16473 whole entry, looked up): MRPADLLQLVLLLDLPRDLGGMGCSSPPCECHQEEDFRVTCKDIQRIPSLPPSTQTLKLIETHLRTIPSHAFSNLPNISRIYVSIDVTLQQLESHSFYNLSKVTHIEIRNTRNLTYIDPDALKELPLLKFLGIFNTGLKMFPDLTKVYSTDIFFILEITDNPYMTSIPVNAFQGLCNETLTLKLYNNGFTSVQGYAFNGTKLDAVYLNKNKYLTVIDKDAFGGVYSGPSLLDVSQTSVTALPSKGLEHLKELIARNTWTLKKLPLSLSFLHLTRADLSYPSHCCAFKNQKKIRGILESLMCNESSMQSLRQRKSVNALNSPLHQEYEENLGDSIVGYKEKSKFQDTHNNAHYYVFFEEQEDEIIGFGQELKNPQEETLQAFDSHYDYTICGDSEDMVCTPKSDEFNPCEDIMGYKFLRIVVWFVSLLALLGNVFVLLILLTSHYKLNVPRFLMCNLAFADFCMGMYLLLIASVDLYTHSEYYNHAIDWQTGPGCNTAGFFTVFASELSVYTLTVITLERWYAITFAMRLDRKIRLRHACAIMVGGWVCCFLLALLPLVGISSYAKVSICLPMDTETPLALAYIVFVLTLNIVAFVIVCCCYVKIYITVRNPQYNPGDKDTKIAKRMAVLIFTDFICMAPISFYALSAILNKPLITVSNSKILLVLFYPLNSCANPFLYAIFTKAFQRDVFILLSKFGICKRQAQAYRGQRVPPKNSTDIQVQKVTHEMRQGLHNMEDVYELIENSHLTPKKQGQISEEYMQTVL

CC(C)C(=O)c1ccccc1
inactive: [1] | [2] | [3] | [4] | [5] | [6] | [7] | [8] | [9]

Cc1oc(=O)oc1CN1CCN(c2cc3c(cc2F)c(=O)c(C(=O)O)c2n3C(C)S2)CC1 (stereo not drawn)
inactive: [1] | [10] | [4] | [5] | [6] | [7]

CCCCC(CC)CNC(=O)CC(C)OC(=O)CCC(=O)O (stereo not drawn)
inactive: [1] | [2] | [10] | [4] | [5] | [6] | [7] | [8]

Cc1c(C(C)C)c(=O)n(-c2ccccc2)n1C
inactive: [1] | [3] | [4] | [6] | [7] | [8] | [9]

CCOC(=O)C(=O)c1csc(NC=O)n1
inactive: [1] | [10] | [4] | [5] | [6] | [7]

SCCSCCS
inactive: [1] | [10] | [4] | [5] | [6]

CC(C)COC(=O)/C=C/c1ccccc1
inactive: [1] | [2] | [3] | [4] | [5] | [6] | [8] | [9]

CCCCCCCCCCC
inactive: [1] | [2] | [3] | [4] | [5] | [7] | [8] | [9]

C=C(C)[C@@H]1CC[C@@H](C)C[C@@H]1O
inactive: [1] | [10] | [4] | [5] | [6] | [7]

C=C(C)C(=O)OCCCCCCOC(=O)C(=C)C
inactive: [1] | [2] | [3] | [4] | [5] | [6] | [8] | [9]

COc1ccc(/C=N/NC(=O)c2ccncc2)cc1OC
inactive: [1] | [10] | [4] | [5] | [6] | [7]

O=C(/C=C/c1ccccc1)NCCO
inactive: [1] | [10] | [4] | [5] | [6] | [7]

Cc1nc2n(c(=O)c1CCN1CCC(C(=O)c3ccc(F)cc3)CC1)CCS2
active: [8] 11.9 µM
inactive: [1] | [3] | [4] | [5] | [6] | [7] | [9]

CCCCCCCCCCCCOC(C)=O
inactive: [1] | [10] | [4] | [5] | [6] | [7]

CCCCCCCC/C=C\CCCCCCCC(=O)OC[C@@H](O)[C@H]1OC[C@H](O)[C@H]1O
inactive: [1] | [10] | [4] | [5] | [6] | [7]

CN[C@@H]1[C@H](O)[C@H](NC)[C@H]2O[C@@]3(O)C(=O)C[C@@H](C)O[C@H]3O[C@@H]2[C@H]1O
inactive: [1] | [10] | [4] | [5] | [6] | [7]

CC(C)CCCCCCOC(=O)C1CCCCC1C(=O)OCCCCCCC(C)C (stereo not drawn)
inactive: [1] | [10] | [4] | [5] | [6] | [7]

CCN1CN(CC)CN(CC)C1
inactive: [1] | [10] | [4] | [5] | [6]

Cc1ccc(S(=O)(=O)NC(=O)NC2CCCCCCC2)cc1
inactive: [1] | [10] | [4] | [5] | [6] | [7]

Cc1ccccc1C(=O)N1CC/C(=N\OS(=O)(=O)O)c2ccc(Cl)cc21
inactive: [1] | [3] | [10] | [4] | [6] | [7] | [8] | [9]

Nc1ccnc(=O)[nH]1
inactive: [1] | [10] | [4] | [5] | [6] | [7]

C[N+](C)(C)CC(O)CCl (stereo not drawn)
inactive: [1] | [10] | [4] | [5] | [6] | [7]

C[C@H](CCC(=O)O)[C@H]1CC[C@H]2[C@@H]3[C@H](O)C[C@@H]4C[C@H](O)CC[C@]4(C)[C@H]3C[C@H](O)[C@]12C
inactive: [1] | [10] | [4] | [5] | [6] | [7]

O=[Si]=O
inactive: [1] | [2] | [3] | [4] | [5] | [6] | [8] | [9]

CC(C)(C)c1ccc(C=O)cc1
inactive: [1] | [10] | [4] | [5] | [6] | [7]

C1=CCC(c2ccccc2)CC1 (stereo not drawn)
inactive: [1] | [3] | [10] | [4] | [5] | [6] | [7] | [8] | [9]

COc1ccc(NS(=O)(=O)c2ccc(N)cc2)nn1
inactive: [1] | [2] | [3] | [4] | [5] | [7] | [8] | [9]

COC(/C=C(\C)CCC=C(C)C)OC
inactive: [1] | [10] | [4] | [5] | [6] | [7]

CN(C1CCCCC1)S(=O)(=O)c1ccccc1N
inactive: [1] | [3] | [10] | [4] | [5] | [6] | [7] | [8] | [9]

CC(=O)OC(C)(C)Cc1ccccc1
inactive: [1] | [10] | [4] | [5] | [6]

O=S(=O)(O)SSS(=O)(=O)O
inactive: [1] | [10] | [4] | [5] | [6] | [7]

Cc1nc(C)nc(N2C[C@@H](C)N(c3ccnc([C@@H](C)O)n3)[C@@H](C)C2)n1
inactive: [1] | [3] | [4] | [5] | [6] | [7] | [9]
active: [8] 13.3 µM

CCS(=O)(=O)CCn1c([N+](=O)[O-])cnc1C
inactive: [1] | [3] | [10] | [4] | [5] | [7] | [8] | [9]

CC(C)(C)NCCO
inactive: [1] | [2] | [3] | [5] | [6] | [7] | [8] | [9]
